The list is not random: actives were taken first. Their share in the collection is about 3.9%.
ALR H2O2 inh: inhibitors of human ALR sulfhydryl oxidase, primary screen, biochemical, H2O2 detection, HRP-luminol luminescence, single point; purified ALR, DTT oxidation; inhibition, % (concentration not given with the values); actives 3.8% (n = 290,000);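 active means mean replicate inhibition above about 79%, with every replicate also reaching it, limit read from the data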
Target sequence (P55789 whole entry, looked up): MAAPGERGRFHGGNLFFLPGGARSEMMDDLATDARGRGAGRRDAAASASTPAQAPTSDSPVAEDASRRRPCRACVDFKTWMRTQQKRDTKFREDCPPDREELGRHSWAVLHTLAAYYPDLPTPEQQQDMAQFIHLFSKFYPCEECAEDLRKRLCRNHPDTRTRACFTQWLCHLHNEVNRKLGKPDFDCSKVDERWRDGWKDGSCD
NSD2 HMT inh: NSD2 histone methyltransferase inhibitors, primary screen, biochemical, AlphaScreen, single concentration, set 2 | NSD2 peptide methylation, 120 min | Histone-lysine N-methyltransferase NSD2 (Homo sapiens), O96028 | actives 0.54% (n = 310,000) | inhibition, % at 12.5 µM | AID 743445, 2014; in the data active means inhibition above about 50%
CDK5 inh: inhibitors of human CDK5/p35 kinase, primary screen, biochemical, single concentration. Cyclin-dependent kinase 5 (Homo sapiens) + Cyclin-dependent kinase 5 activator 1 (Homo …. Recombinant CDK5/p35, ADP-Glo luminescence, 60 min. actives 0.01% (n = 330,000). inhibition, % at 10 µM;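 active means highest replicate inhibition of at least 50% and at least 75% of replicates reaching 50%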;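 further: plate controls were DMSO neutral control for no effect and GW8510 at 10 µM for full effect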
SUMO Mot1 rescue: yeast Mot1-301 growth rescue at high temperature, primary screen, SUMOylation pathway inhibitor project, S. cerevisiae, ATP luminescence, 38.5C. S. cerevisiae Mot1-301 growth rescue; percent above DMSO median, 100 means doubled. growth rescue, % at 18.8 µM. actives 1% (n = 320,000);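 active means every valid replicate shows activation above 250% relative to neutral control wells; inactive means the rest, any valid replicate at or below 250%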;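 further: OY570 slx delta 5 strain wells were the positive control but not used for scaling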
Casp6 inh: human caspase-6 inhibitors, primary screen, biochemical, VEID-R110 fluorescence, single point, set 2. actives 0.53% (n = 350,000). purified caspase-6, Z-VEID-R110 cleavage fluorescence. P55212. inhibition, % at 12.5 µM. AID 686996, 2013;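 active means mean inhibition across replicates at least about 35%, with every replicate also reaching that limit, limit read from the data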;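 further: 0% = median of neutral control wells and 100% = no fluorescence left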
Target sequence (P55212 24-179 limits assumed): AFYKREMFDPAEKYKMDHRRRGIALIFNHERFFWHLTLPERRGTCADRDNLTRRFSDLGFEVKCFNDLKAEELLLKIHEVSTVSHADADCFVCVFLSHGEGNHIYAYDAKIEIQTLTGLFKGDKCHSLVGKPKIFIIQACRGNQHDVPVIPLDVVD
Target sequence (P55212 194-293 limits assumed): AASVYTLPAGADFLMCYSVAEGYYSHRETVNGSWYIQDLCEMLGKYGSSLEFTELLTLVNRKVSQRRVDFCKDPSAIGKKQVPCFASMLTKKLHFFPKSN
N-glyco inh: increase of ERlucT glycosylation luciferase signal, primary screen, N-linked glycosylation inhibitor project, D54 ERlucT cells, luminescence, set 2 | D54 ERlucT glycosylation luciferase reporter, 24 h; percent of 100 nM tunicamycin response | reporter increase, % at 12.5 µM | actives 0.23% (n = 360,000);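 active means mean luciferase reporter signal, scaled so untreated is 0 and the glycosylation-blocking control 100, at or above a set limit in every replicate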;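 further: luciferase carries N-glycosylation sites so blocking glycosylation raises the light; 0% = median of neutral control wells and 100% = median of 100 nM tunicamycin wells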
Mot1 SUMO dose: growth restoration of Mot1-301 yeast on galactose, dose response, SUMO pathway inhibitor project, whole organism, S. cerevisiae, ATP luminescence, cherry-picked samples; shares compounds with SUMO Mot1 rescue; S. cerevisiae Mot1-301 galactose growth, 24 h; -100 = growth of slx-deleted rescue strain; growth activity, percent, % at 42 µM; 2,300 tested, under 10 active;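 active means Signal drops as the depositor expects, and the fitted half-maximal dose is no more than ten times the top valid tested dose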;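 further: more negative values mean stronger growth rescue toward the control strain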
Numbers without * were called inactive.

`COc1ccccc1CNc1ncnc2c1nnn2Cc1ccccc1` gave ALR H2O2 inh -1, NSD2 HMT inh 5, CDK5 inh -1, SUMO Mot1 rescue 514*, N-glyco inh -4 and Mot1 SUMO dose 0.
C[C@H]1CN([C@@H](C)CO)C(=O)c2cccc(NS(C)(=O)=O)c2O[C@H]1CN(C)S(=O)(=O)c1cn(C)cn1 was read as Casp6 inh -5.
Screening Cc1cc(C(F)(F)F)nn1Cc1n[nH]c(=S)n1-c1ccc(Cl)cc1 returned ALR H2O2 inh 11, NSD2 HMT inh 1, CDK5 inh -3, SUMO Mot1 rescue -7 and N-glyco inh 2.
For COC(=O)C12CCC3(SCCS3)C(C(=O)OC)(CCC13SCCS3)C2 the results were ALR H2O2 inh -2, NSD2 HMT inh 0, SUMO Mot1 rescue 523*, Casp6 inh -1, N-glyco inh -2 and Mot1 SUMO dose 0.
`CCS(=O)(=O)Nc1ccc2c(c1)C(=O)N(C)[C@@H]1CC[C@@H](CC(=O)NCc3ccccc3F)O[C@@H]1CO2` gave Casp6 inh 0.
COc1ccccc1N1CCN(C(=O)c2ccc(-c3ccccc3)cc2)CC1 was read as ALR H2O2 inh 3, NSD2 HMT inh 1, CDK5 inh 1, SUMO Mot1 rescue active, Casp6 inh 0, N-glyco inh -1 and Mot1 SUMO dose 0.
For C[C@H]1CN([C@@H](C)CO)C(=O)c2cc(N(C)C)ccc2O[C@@H]1CN(C)CC1CCCCC1 the results were Casp6 inh 1.
For Cc1cc(NC(=O)CSc2nc3c(cc2C#N)CCCC3)no1 the results were ALR H2O2 inh -9, NSD2 HMT inh -2, CDK5 inh 0, SUMO Mot1 rescue -9 and N-glyco inh -10.
COc1ccc(/C=C/C(=O)N2CCN(c3ccccc3)CC2)cc1S(=O)(=O)N1CCOCC1 was read as ALR H2O2 inh 45, NSD2 HMT inh -1, CDK5 inh -4, SUMO Mot1 rescue -18, Casp6 inh 3 and N-glyco inh -2.
Screening Cc1cc(S(=O)(=O)N2CCCCC2CCNC(=O)C(=O)NCC2CCCO2)ccc1F (configuration not stated) returned ALR H2O2 inh -4, NSD2 HMT inh -1, CDK5 inh 0, SUMO Mot1 rescue 391*, Casp6 inh -4, N-glyco inh -1 and Mot1 SUMO dose 0.
Screening O=c1c2ccccc2nc(SCc2nnc(-c3ccccc3)o2)n1-c1ccc(F)cc1F returned ALR H2O2 inh -1, NSD2 HMT inh 1, CDK5 inh 0, SUMO Mot1 rescue 466*, N-glyco inh 2 and Mot1 SUMO dose 0.
Screening COC(=O)[C@H]1[C@H](CO)[C@H]2Cn3c(ccc(-c4ccccc4F)c3=O)[C@H]2N1Cc1cccnc1 returned Casp6 inh 2.
For CCOC(=O)CSc1cc(C)nc2ccc(OC)cc12 the results were ALR H2O2 inh 98*, NSD2 HMT inh 5, CDK5 inh -13, SUMO Mot1 rescue 476*, Casp6 inh -6, N-glyco inh 0 and Mot1 SUMO dose 0.
Screening CCOC(=O)C1=C(C)NC(=O)CC1c1cc2c(cc1[N+](=O)[O-])OCO2 (configuration not stated) returned ALR H2O2 inh 91*, NSD2 HMT inh -1, CDK5 inh 2, SUMO Mot1 rescue 937*, Casp6 inh 11, N-glyco inh 3 and Mot1 SUMO dose -1.
For COc1ccccc1-c1cn(CC[C@@H]2CC[C@H](NC(=O)c3cnccn3)[C@@H](CO)O2)nn1 the results were Casp6 inh -2.
For COc1ccc(S(=O)(=O)N(C)C[C@@H]2Oc3ncc(C#Cc4ccccc4)cc3C(=O)N([C@H](C)CO)C[C@@H]2C)cc1 the results were Casp6 inh -2.
`Cn1c(=O)c2c(ncn2CC(=O)OCC(=O)Nc2ccc(Cl)cc2)n(C)c1=O` gave ALR H2O2 inh -3, NSD2 HMT inh -1, CDK5 inh -1, SUMO Mot1 rescue 847*, N-glyco inh 1 and Mot1 SUMO dose 0.
`Cc1cc(C(=O)Nc2cccc3c2O[C@@H](CN(C)S(=O)(=O)c2cccs2)[C@H](C)CN([C@@H](C)CO)C3=O)n(C)n1` gave Casp6 inh 5.
Cc1ccc(N/C=C(\C#N)c2ccc(OCCCF)cc2)cc1 was read as ALR H2O2 inh -3, NSD2 HMT inh -2, CDK5 inh 0, SUMO Mot1 rescue 724*, N-glyco inh 2 and Mot1 SUMO dose 0.
For CC(C)NC(=O)NC(=O)COC(=O)CCCSc1nc2ccccc2s1 the results were ALR H2O2 inh -5, CDK5 inh -1, SUMO Mot1 rescue 505*, Casp6 inh -1, N-glyco inh -1 and Mot1 SUMO dose 0.
`CN1[C@H](C(=O)NC2CCCC2)[C@@H](CO)[C@@H]2Cn3c(ccc(-c4cccc(F)c4)c3=O)[C@@H]21` gave Casp6 inh -1.
COCCNC(=O)NC(=O)CSc1nc(C)c(C)c(C)n1 was read as ALR H2O2 inh -1, NSD2 HMT inh -3, CDK5 inh 1, SUMO Mot1 rescue 494*, Casp6 inh 0, N-glyco inh 0 and Mot1 SUMO dose 1.
Screening CC(=O)Nc1cccc(NC(=S)Nc2ccc(F)cc2F)c1 returned ALR H2O2 inh 1, NSD2 HMT inh -2, CDK5 inh 3, SUMO Mot1 rescue 605*, Casp6 inh 2, N-glyco inh 3 and Mot1 SUMO dose 0.
`O=C(c1ccccc1F)N1C[C@@H]2[C@H](c3ccccc31)[C@@H](CO)N2C(=O)c1ccc(F)cc1` gave Casp6 inh 1.
`O=C(CSc1nnc(NC(=O)CN2CCOCC2)s1)Nc1ccccc1` gave ALR H2O2 inh 1, NSD2 HMT inh -1, CDK5 inh 1, SUMO Mot1 rescue active, N-glyco inh 1 and Mot1 SUMO dose 0.
Screening COc1ccc(CN(C)C[C@@H]2OCCCC[C@@H](C)Oc3ccc(NS(=O)(=O)c4ccccc4)cc3C(=O)N([C@H](C)CO)C[C@H]2C)cc1 returned Casp6 inh 0.
